Assay results published in PubChem BioAssay AID624481 (The Scripps Research Institute Molecular Screening Center, 2012).

target: Prolyl endopeptidase-like (Mus musculus) (UniProt Q8C167); experiment: purified PREPL inhibitors, PREPL inhibitor project, biochemical, gel-based competitive ABPP, fluorescence, HTS hits (AID 624481); conditions: at 20 µM, active compounds read high
Sequence (Q8C167 whole entry, looked up): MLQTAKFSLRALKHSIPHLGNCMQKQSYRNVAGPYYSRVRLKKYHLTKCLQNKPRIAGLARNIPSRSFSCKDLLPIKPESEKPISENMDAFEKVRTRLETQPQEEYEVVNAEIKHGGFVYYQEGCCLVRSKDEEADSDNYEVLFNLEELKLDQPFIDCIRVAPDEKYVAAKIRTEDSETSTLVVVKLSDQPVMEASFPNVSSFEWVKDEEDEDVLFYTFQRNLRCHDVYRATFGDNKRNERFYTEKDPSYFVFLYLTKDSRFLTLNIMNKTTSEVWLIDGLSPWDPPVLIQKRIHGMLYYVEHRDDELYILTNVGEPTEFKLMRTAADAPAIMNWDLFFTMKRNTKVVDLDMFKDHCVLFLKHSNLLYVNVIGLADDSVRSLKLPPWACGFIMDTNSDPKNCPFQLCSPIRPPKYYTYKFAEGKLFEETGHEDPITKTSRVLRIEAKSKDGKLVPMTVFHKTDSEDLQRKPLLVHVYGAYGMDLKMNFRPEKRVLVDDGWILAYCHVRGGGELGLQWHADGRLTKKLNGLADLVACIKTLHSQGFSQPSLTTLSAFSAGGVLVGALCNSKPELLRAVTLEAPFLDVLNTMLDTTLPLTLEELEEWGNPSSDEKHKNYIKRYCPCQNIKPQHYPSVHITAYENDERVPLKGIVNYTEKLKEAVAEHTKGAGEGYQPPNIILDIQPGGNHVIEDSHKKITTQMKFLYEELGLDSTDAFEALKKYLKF

inhibition, inactive:
CNc1oc(-c2ccccc2Cl)nc1P(=O)(c1ccccc1)c1ccccc1 10%
CN1CCN(CCCN2c3ccccc3Sc3ccc(Cl)cc32)CC1 -90%
Cc1cc(C)c2nc(C)cc(NN=Cc3ccc(O)cc3)c2c1 -1%
